What all share (assay): DAPPL (digital affinity profiling via proximity ligation, sequencing); 10 mM Tris-HCl pH 7.5, 50 mM NaCl, 1 mM DTT, 4% glycerol, room temperature, 30 min; GST-TFs on glutathione beads, 16-mer random dsDNA library, 0.1% formaldehyde crosslink after washing; high values mean tight binding
Holding throughout (conditions): protein: recombinant; tags: N-terminal GST; dsDNA, one strand shown

One experiment addresses T1, FLI1 (Homo sapiens, UniProt Q01543 1-452).
T1 sequence: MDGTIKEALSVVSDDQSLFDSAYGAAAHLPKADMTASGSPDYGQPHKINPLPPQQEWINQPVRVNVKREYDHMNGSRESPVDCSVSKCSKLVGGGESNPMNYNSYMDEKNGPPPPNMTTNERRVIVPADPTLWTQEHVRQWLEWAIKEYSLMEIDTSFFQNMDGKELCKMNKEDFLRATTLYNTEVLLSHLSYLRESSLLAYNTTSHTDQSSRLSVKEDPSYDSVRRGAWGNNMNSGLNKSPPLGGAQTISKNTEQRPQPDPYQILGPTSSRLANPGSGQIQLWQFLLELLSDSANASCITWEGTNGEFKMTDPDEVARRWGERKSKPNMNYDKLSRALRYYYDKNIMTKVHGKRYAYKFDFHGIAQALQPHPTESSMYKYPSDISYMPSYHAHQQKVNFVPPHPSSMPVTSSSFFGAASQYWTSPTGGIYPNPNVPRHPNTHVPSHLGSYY
In a few lines: (§1)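 Yeast served to express human transcription factors as GST fusions, which were then captured on glutathione beads and labelled with DNA barcodes. Pooled with a tag-only sample, they were incubated with 200 nmole of a 16-mer random double-stranded DNA library for 30 min at room temperature in Tris/NaCl/DTT/glycerol buffer, washed, crosslinked with 0.1% formaldehyde, ligated by proximity, amplified by PCR and sequenced. Dividing each hexamer's read frequency for a factor by its frequency for the tag-only sample gives the binding signal.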

Another experiment addresses T2, ELK1 (Homo sapiens, UniProt P19419 1-428).
T2 sequence: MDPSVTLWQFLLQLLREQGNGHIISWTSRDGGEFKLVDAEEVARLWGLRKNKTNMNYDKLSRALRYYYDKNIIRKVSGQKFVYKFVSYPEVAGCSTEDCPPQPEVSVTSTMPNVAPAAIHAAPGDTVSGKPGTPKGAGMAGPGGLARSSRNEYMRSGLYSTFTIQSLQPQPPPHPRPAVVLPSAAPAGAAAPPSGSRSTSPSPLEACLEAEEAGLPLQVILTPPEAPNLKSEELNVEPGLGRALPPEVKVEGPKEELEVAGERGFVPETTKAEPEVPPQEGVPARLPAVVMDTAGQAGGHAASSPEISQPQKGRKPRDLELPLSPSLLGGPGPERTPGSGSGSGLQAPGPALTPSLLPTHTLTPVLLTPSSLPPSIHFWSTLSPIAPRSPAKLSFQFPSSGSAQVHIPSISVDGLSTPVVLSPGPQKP
In a few lines:
as §1

For another experiment, the target named is T3, GABPA (Homo sapiens, UniProt Q06546 1-454).
T3 sequence: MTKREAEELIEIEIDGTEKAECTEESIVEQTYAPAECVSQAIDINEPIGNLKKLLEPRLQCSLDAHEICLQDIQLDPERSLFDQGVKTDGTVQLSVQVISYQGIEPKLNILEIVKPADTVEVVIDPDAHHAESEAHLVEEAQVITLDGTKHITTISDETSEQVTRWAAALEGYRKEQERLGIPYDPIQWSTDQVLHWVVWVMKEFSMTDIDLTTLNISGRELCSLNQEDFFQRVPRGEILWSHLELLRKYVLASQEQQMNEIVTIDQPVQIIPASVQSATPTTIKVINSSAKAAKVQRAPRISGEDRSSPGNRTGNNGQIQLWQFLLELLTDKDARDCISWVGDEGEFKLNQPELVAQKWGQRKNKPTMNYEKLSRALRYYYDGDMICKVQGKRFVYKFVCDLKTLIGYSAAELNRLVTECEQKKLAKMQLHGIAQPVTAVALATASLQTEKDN
In a few lines:
as §1

The next experiment has as its target T4, ERG (Homo sapiens, UniProt P11308 1-479).
T4 sequence: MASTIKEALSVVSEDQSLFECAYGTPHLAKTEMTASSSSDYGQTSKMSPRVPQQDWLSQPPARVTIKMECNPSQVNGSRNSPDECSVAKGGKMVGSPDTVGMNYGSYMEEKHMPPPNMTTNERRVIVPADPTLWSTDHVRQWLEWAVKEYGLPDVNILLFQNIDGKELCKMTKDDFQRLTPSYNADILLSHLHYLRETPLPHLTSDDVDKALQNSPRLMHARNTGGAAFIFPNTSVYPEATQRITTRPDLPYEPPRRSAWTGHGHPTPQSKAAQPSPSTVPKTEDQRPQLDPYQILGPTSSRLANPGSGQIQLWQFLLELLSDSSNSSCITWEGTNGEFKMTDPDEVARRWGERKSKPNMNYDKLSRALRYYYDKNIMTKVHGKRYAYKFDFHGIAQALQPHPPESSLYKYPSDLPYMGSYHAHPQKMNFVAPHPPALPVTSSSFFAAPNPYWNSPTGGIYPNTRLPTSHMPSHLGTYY
In a few lines: as §1

For a further experiment, the target named is ELF1 (Homo sapiens, UniProt P32519 1-619). Put shortly:
as §1

The next experiment addresses T5, EHF (Homo sapiens, UniProt Q9NZC4 1-300).
T5 sequence: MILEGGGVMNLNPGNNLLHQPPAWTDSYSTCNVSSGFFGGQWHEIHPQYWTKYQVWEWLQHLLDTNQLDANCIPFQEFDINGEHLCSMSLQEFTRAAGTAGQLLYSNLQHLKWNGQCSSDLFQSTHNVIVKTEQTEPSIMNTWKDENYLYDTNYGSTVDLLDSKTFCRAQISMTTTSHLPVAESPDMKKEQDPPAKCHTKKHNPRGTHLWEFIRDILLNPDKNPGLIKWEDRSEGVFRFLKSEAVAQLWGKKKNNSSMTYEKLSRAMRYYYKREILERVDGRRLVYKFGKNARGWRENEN
In a few lines:
as §1

The target in the next experiment is SPI1 (Homo sapiens, UniProt P17947 1-270). Put shortly:
as §1

Another experiment concerns the target SPIB (Homo sapiens, UniProt Q01892 1-262). Put shortly: as §1
Another experiment has as its target T6, ELK3 (Homo sapiens, UniProt P41970 1-407).
T6 sequence: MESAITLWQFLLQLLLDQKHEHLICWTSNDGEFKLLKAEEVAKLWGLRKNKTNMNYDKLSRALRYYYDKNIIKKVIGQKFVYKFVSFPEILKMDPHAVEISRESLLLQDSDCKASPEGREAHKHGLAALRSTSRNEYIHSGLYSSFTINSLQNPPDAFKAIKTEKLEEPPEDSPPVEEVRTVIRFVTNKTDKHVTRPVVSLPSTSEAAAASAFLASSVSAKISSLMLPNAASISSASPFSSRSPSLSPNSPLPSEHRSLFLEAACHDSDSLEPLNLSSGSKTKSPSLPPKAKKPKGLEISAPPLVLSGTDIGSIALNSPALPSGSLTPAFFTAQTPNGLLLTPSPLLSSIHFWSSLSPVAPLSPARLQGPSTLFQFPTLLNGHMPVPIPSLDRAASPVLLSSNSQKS
In a few lines:
as §1

Chain of SPIB (Q01892 whole entry): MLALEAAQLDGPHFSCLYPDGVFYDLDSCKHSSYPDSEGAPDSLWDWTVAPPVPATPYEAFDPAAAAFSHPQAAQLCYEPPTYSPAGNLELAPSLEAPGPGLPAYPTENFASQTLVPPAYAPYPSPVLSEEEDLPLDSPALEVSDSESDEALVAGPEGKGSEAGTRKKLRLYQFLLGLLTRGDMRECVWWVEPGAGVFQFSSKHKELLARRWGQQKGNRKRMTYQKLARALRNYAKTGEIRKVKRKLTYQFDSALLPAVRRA
Chain of ELF1 (P32519 whole entry): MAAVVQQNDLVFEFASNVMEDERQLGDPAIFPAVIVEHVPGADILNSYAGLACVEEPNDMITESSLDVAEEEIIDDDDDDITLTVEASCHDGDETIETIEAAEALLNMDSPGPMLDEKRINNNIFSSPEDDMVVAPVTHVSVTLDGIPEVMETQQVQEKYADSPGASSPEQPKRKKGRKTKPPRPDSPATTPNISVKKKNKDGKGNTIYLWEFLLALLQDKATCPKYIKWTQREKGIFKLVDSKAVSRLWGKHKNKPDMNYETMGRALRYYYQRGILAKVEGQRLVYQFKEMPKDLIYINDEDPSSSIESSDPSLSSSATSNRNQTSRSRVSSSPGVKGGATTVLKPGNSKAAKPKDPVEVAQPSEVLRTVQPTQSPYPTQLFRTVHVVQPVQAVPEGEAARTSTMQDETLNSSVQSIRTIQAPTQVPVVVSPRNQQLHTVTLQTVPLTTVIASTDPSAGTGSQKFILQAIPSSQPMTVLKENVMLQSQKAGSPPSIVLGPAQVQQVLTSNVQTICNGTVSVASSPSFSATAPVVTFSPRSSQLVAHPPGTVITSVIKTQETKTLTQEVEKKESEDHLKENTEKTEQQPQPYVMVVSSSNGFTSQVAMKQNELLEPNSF

For CCAATC, the binding signal with FLI1 was 1.21 fold enrichment (6-mer frequency, TF over GST control); with ELK1, 1.14 fold enrichment (6-mer frequency, TF over GST control); in the experiment with GABPA, 1.2 fold enrichment (6-mer frequency, TF over GST control); in the experiment with ERG, 1.12 fold enrichment (6-mer frequency, TF over GST control); in the experiment with ELF1 it was 1.23 fold enrichment (6-mer frequency, TF over GST control); with EHF it was 1 fold enrichment (6-mer frequency, TF over GST control). Moreover, the binding signal with SPI1 was 1.14 fold enrichment (6-mer frequency, TF over GST control); with SPIB it was 1.1 fold enrichment (6-mer frequency, TF over GST control); with ELK3 it was 1.22 fold enrichment (6-mer frequency, TF over GST control).

In the case of TAGTGG, the binding signal with FLI1 is 1.18 fold enrichment (6-mer frequency, TF over GST control); in the experiment with ELK1, 1.19 fold enrichment (6-mer frequency, TF over GST control); with GABPA it was 1.25 fold enrichment (6-mer frequency, TF over GST control); with ERG, 1.07 fold enrichment (6-mer frequency, TF over GST control); with ELF1, 1.28 fold enrichment (6-mer frequency, TF over GST control); with EHF, 1.32 fold enrichment (6-mer frequency, TF over GST control). Also, the binding signal is 1.19 fold enrichment (6-mer frequency, TF over GST control) in the experiment with SPI1; 1.34 fold enrichment (6-mer frequency, TF over GST control) with SPIB; 1.4 fold enrichment (6-mer frequency, TF over GST control) in the experiment with ELK3.

Turning to CCAAAA, the binding signal with FLI1 was 1.09 fold enrichment (6-mer frequency, TF over GST control); in the experiment with ELK1, 1.13 fold enrichment (6-mer frequency, TF over GST control); in the experiment with GABPA, 1.16 fold enrichment (6-mer frequency, TF over GST control); with ERG, 1.12 fold enrichment (6-mer frequency, TF over GST control); in the experiment with ELF1, 1.17 fold enrichment (6-mer frequency, TF over GST control); with EHF, 1.15 fold enrichment (6-mer frequency, TF over GST control). Also, the binding signal with SPI1 is 1.29 fold enrichment (6-mer frequency, TF over GST control); with SPIB it was 1.12 fold enrichment (6-mer frequency, TF over GST control); with ELK3, 1.13 fold enrichment (6-mer frequency, TF over GST control).

As to AATGAC, the binding signal with FLI1 is 1.36 fold enrichment (6-mer frequency, TF over GST control); with ELK1 it was 1.52 fold enrichment (6-mer frequency, TF over GST control); with GABPA, 1.43 fold enrichment (6-mer frequency, TF over GST control); with ERG it was 1.42 fold enrichment (6-mer frequency, TF over GST control); with ELF1, 1.36 fold enrichment (6-mer frequency, TF over GST control); with EHF, 1.35 fold enrichment (6-mer frequency, TF over GST control). The binding signal with SPI1 is 1.36 fold enrichment (6-mer frequency, TF over GST control); with SPIB it was 1.39 fold enrichment (6-mer frequency, TF over GST control); in the experiment with ELK3 it was 1.44 fold enrichment (6-mer frequency, TF over GST control).

Regarding TAATTA, the binding signal is 1.24 fold enrichment (6-mer frequency, TF over GST control) with FLI1; 1.2 fold enrichment (6-mer frequency, TF over GST control) with ELK1; 1.23 fold enrichment (6-mer frequency, TF over GST control) with GABPA; 1.3 fold enrichment (6-mer frequency, TF over GST control) with ERG; 1.3 fold enrichment (6-mer frequency, TF over GST control) with ELF1; 1.22 fold enrichment (6-mer frequency, TF over GST control) in the experiment with EHF. Also, the binding signal in the experiment with SPI1 was 1.25 fold enrichment (6-mer frequency, TF over GST control); with SPIB, 1.27 fold enrichment (6-mer frequency, TF over GST control); with ELK3 it was 1.24 fold enrichment (6-mer frequency, TF over GST control).

Regarding GTACTT, the binding signal was 1.92 fold enrichment (6-mer frequency, TF over GST control) in the experiment with FLI1; 2.32 fold enrichment (6-mer frequency, TF over GST control) with ELK1; 1.81 fold enrichment (6-mer frequency, TF over GST control) in the experiment with GABPA; 1.88 fold enrichment (6-mer frequency, TF over GST control) in the experiment with ERG; 1.9 fold enrichment (6-mer frequency, TF over GST control) in the experiment with ELF1; 1.96 fold enrichment (6-mer frequency, TF over GST control) in the experiment with EHF. Also, the binding signal is 1.94 fold enrichment (6-mer frequency, TF over GST control) with SPI1; 1.78 fold enrichment (6-mer frequency, TF over GST control) in the experiment with SPIB; 2.51 fold enrichment (6-mer frequency, TF over GST control) with ELK3.

For the sequence CGTATA, the binding signal with FLI1 was 1.12 fold enrichment (6-mer frequency, TF over GST control); with ELK1, 1.23 fold enrichment (6-mer frequency, TF over GST control); with GABPA it was 1.17 fold enrichment (6-mer frequency, TF over GST control); in the experiment with ERG it was 1.11 fold enrichment (6-mer frequency, TF over GST control); with ELF1, 1.11 fold enrichment (6-mer frequency, TF over GST control); in the experiment with EHF it was 1.09 fold enrichment (6-mer frequency, TF over GST control). The binding signal with SPI1 is 1.13 fold enrichment (6-mer frequency, TF over GST control); in the experiment with SPIB, 1.25 fold enrichment (6-mer frequency, TF over GST control); in the experiment with ELK3, 1.16 fold enrichment (6-mer frequency, TF over GST control).

(Values after paper PMC7862700, “An all-to-all approach to the identification of sequence-specific readers for epigenetic DNA modifications on cytosine”.)
